Source: PMC12136788
Where a chain is given by its changes, count along the chain named. In all, about 24,000 sequences were measured (“enrichment r”: median about 0.99, highest 2% from about 3.7 on). For the sample, the highest values were picked, then their nearest neighbours and some sequences at random.

B1: 33187691_33187811_5116_3pUTR_ENSG00000170275_ENST00000320954|human|control|control (ssRNA)
RNA: GGGAGUUCUACAGUCCGACGAUCGCCUGCAGAACCAAACAGCAACCACUGAGCUCCAUGCUGAUGGGUCAAAGGACAAGCAAGGCAUCUUAGAGCAGGCCUGGAAGCUCCCACAAAGCUUACAAAUGUGUUUGUUUUUUCGAACAACAGAGGAUUGAGCAUCA
B2: chr6:38652254:38652255:-_ENSG00000124767_ENST00000373365|hu_hu|hu_hu_hu_mus_False|18_18 (ssRNA)
RNA: GGGAGUUCUACAGUCCGACGAUCCGAGAACUUCAUAGCAGGGAAGUCAAGCUUCUGCAGGAGGGUCAGUCCAAGAACCCUCGUAUAAAAAUCCAGGGACUUCUUAGGAUCCUUAAUUCGUAGCAUGGUUUGCUGCAGUAGAAACAACAGAGGAUUGAGCAUCA
B3: chr2:43450610:43450611:-_ENSG00000152518_ENST00000282388|hu_hu|motif|central (ssRNA)
RNA: GGGAGUUCUACAGUCCGACGAUCAGUUAAAUAGUUUUCAUAUUGAGUUGUGGUGCAGUGGUGCGAAUCAACUCAAAACAGCGGAAAAUUCAGCAGUUAUUCUCCAACAAUUACAAAGUAAGCUCUGCGCAAGGCUUCCAGAGGCAACAGAGGAUUGAGCAUCA
B4: chr17:36096658:36096659:-_ENSMUSG00000038762_ENSMUST00000043757|mus_mus|FALSE|FALSE (ssRNA)
RNA: GGGAGUUCUACAGUCCGACGAUCCUGCUUCUCGUACUGCUUUAGCAGCUCUUUCUGCUUCUGCUGGUACAUCUUCUUGAAGGUCAUGUAAUUGCCCCUGUAGUAAUGGAGCCGCUGGGUGUCCAGGUGGAUGAUAUCAGUGCACAACAGAGGAUUGAGCAUCA
B5: chrX:71549400:71549401:+_ENSMUSG00000019087_ENSMUST00000019231|mus_hu|mus_mus_mus_hu_False|28_98 (ssRNA)
RNA: GGGAGUUCUACAGUCCGACGAUCGCAGUAGGAAGAGCAAACCUUUCCAGUCCAGUGCGCUGCAGGGUGGGAAAGCAACAACACGGACACCGUCCCACCCUCAACCCUCUCAGGUGUACAGGGUCACACAAUCUGGGUCAAAGACAACAGAGGAUUGAGCAUCA
B6: chr17:65337090:65337091:-_ENSG00000197170_ENST00000584008|hu_hu|FALSE|FALSE (ssRNA)
RNA: GGGAGUUCUACAGUCCGACGAUCACCAGUCAUUUAAUAAAUUAUUUGGAUCCUUGGGUCUCUGGAAGUUGAUAAUUCCUGCUAAUCUGUCUACUUUAGCAAAGAUGGUCUUGUUAACUACUAGAUUUGAGAGAAAGGCUUCGGCAACAGAGGAUUGAGCAUCA
B7: chr1:182797045:182797046:+_ENSMUSG00000038806_ENSMUST00000038091|mus_hu|FALSE|FALSE (ssRNA)
RNA: GGGAGUUCUACAGUCCGACGAUCAGACUCAAGCUAAAUAGAAGAAAGAAAAUAACAGAAAUUAAUUAUAUAAACAAUUGAGAAAAAUAAAACCAAAGGUUGGUUCUUUAAAAGUUAUAUCGUCGGCCAGGCACGGUGGCUCACCAACAGAGGAUUGAGCAUCA
B8: chr4:11091628:11091629:+_ENSMUSG00000028211_ENSMUST00000029865|mus_mus|motif|central (ssRNA)
RNA: GGGAGUUCUACAGUCCGACGAUCUUCUUUCUCACUGAAUUCUGGUUCUUGGCUGGAAGAAGUAGUGACUUCGCCGGCAAACAUUUUAUUCAGUCUCUGAAACAUUGUUAAGGCAAGAUUGAGAUUUUGGCUAGAUAUCUUUAUCAACAGAGGAUUGAGCAUCA
B9: chr13:100193180:100193181:-_ENSMUSG00000052727_ENSMUST00000064762|mus_mus|motif|central (ssRNA)
RNA: GGGAGUUCUACAGUCCGACGAUCAUAAUAUAAAGGCUAAAUAAAUUUAAGUUGGAAAACUGGAAGAUAACUCCAUCUUCGGUGAAAGAAAAGUCAACCAGAGGUCUGGAUUUGGCAAGAAGGCUAGAAAUUGUUUCUCUUCACCAACAGAGGAUUGAGCAUCA
B10: chr13:100193180:100193181:-_ENSMUSG00000052727_ENSMUST00000064762|mus_mus|FALSE|FALSE (ssRNA)
RNA: B9 RNA with G80U, G81A
B11: 134340332_134340452_1702_CDS_ENSG00000130723_ENST00000357304|human|control|control (ssRNA)
RNA: GGGAGUUCUACAGUCCGACGAUCAGGGCCGUUUUCCUGGGGAGAUGCCUUCUCAGCACUUGGAGACCAGGGCACUUCCUUCUCUGCCUGCUUCCGGGCCUCACCUGCCUUUCGUGCCUGCUUACACUUCUGGUCCAGCUGCUUCAACAGAGGAUUGAGCAUCA
B12: 79156280_79159801_5654_CDS_ENSMUSG00000039414_ENSMUST00000097281|mouse|control|control (ssRNA)
RNA: GGGAGUUCUACAGUCCGACGAUCACUGCUGGCAGACCACAGGAAGAGCGCAAUGGCUGUGAGUGUGCUCACUUCGUCAGGUGCGGGCAUACAGUCAUCUGGUUGAGAAUAUUCCAGGAUGCAGGCAAGGGUGCUCCGGAUUAGCAACAGAGGAUUGAGCAUCA
B13: chr10:40656395:40656396:+_ENSMUSG00000019831_ENSMUST00000105509|mus_mus|FALSE|FALSE (ssRNA)
RNA: GGGAGUUCUACAGUCCGACGAUCUUGUGAUGGAGGAGAUGGAGGCAUUAAUGGAGCAUGGGGACCCGGGGCAGUAGAUGGUGCUGGAUGGAGCCCAGAGGGAGGAUGAGCAAGAGCUGCAACUGCGACAGGAGAUGAUGGCCGCAACAGAGGAUUGAGCAUCA
B14: chr4:144460044:144460045:+_ENSG00000153147_ENST00000283131|hu_mus|hu_hu_hu_mus_False|8_68 (ssRNA)
RNA: GGGAGUUCUACAGUCCGACGAUCACGGUCCAUAGCCUGAAGAUCAACUUGCGGAUUCCAAUCUGAGUCAUACAAAAUGACUACAUCAGCAGUUGCAAGAUUGAUGCCCAGACCACCAGCACGUGUGCUUAACAUGAAUACAAACAACAGAGGAUUGAGCAUCA
B15: chr22:19452774:19452775:-_ENSG00000070010_ENST00000399523|hu_hu|hu_hu_hu_mus_False|58_88 (ssRNA)
RNA: GGGAGUUCUACAGUCCGACGAUCCUUCUCAUUGUAGUUGAUAGCAAUCACAUCCCCAGUCGUCAGACAGGCGAAGUUCCUAAGUGCAUUUUCUAAUACCGCUUUAGGGUUGGUAAUAUCCAGGAAGUCUGGGCUCUGAGGCUGCAACAGAGGAUUGAGCAUCA
B16: 91655523_91655643_1000_CDS_ENSMUSG00000022961_ENSMUST00000114036|mouse|control|control (ssRNA)
RNA: GGGAGUUCUACAGUCCGACGAUCCUCCGAUGGUGCUUCUACAGGCUGCUCUGGCAAUCUUUGCACGUCAGUUGUAGAUGACUCUGGAAAAUCCAUUGUUGAUGGGCUUGGUUCAGGGUGCACCUCAGUAGGUGUCUCUGACACCAACAGAGGAUUGAGCAUCA
B17: chr16:2011185:2011186:+_ENSG00000140990_ENST00000268668|hu_hu|motif|central (ssRNA)
RNA: GGGAGUUCUACAGUCCGACGAUCCACGCGGCGGUACUGCCGGUGGUAGUAGUAAUACCUGUUCUUUGCGUGCUGCCGCUCGGUAAAUUCUCUCACGAGGGUCACGGGUCGGUCCACGAUGAGGUCGAACGCUUUCAUCAUGUACAACAGAGGAUUGAGCAUCA
B18: chr10:75542919:75542920:+_ENSG00000172586_ENST00000372833|hu_mus|FALSE|FALSE (ssRNA)
RNA: GGGAGUUCUACAGUCCGACGAUCUGAGAGUUCAUUGAAAAUAUUUCUCCAUUUUCAGAUGAGAUGAGAUUUGUUGGGAAAUCUCUGUAACAACUUGGUCAUCUUGUGGGGAGAUAAACUCUCGGACUGUCCCAGAGACUCCUGCAACAGAGGAUUGAGCAUCA
B19: chr15:85967975:85967976:+_ENSMUSG00000035900_ENSMUST00000088931|mus_mus|FALSE|FALSE (ssRNA)
RNA: GGGAGUUCUACAGUCCGACGAUCACAGAGCAUUUUAGGUUUAUUAAAUAAAAAUUAUAAUUUAUACAAGACUUUGUAUCUAAACAAGGUUUUCUUUUUUUAAAAAAAAAAGUGACAGAGGAUUUUUUUUCCUAUCAGUUCUUUCAACAGAGGAUUGAGCAUCA
B20: chr15:85967975:85967976:+_ENSMUSG00000035900_ENSMUST00000088931|mus_mus|motif|central (ssRNA)
RNA: B19 RNA with U80G, A81G
B21: chr5:162868235:162868236:+_ENSG00000113328_ENST00000340828|hu_hu|motif|central (ssRNA)
RNA: GGGAGUUCUACAGUCCGACGAUCCCAACACACCUUCUCCAAUACAAUCUUUUCCAUUCUCAUCAAGUCUGAAACCGUAAACCGGUAUUGACUUAUUCGGAUCAAGUCAGUUGCCAAUGGGACAUUCCUUUCCUCUUCUAUUGACAACAGAGGAUUGAGCAUCA
B22: chr9:14812383:14812384:-_ENSMUSG00000031934_ENSMUST00000164273|mus_mus|mus_mus_mus_hu_True|28_108 (ssRNA)
RNA: GGGAGUUCUACAGUCCGACGAUCAUAGCUCAAGUAGAUACACGCUAACAGUAUAAUGAUGAGUGUCAGCAGGCGGCAGCUAAUGUACUUGAUGAUUAAAUUAUUAGAGUUCUUUUUUGUCUUCAAGUACUGCUCCACAAUUGGCAACAGAGGAUUGAGCAUCA

The binders below were run against T1, UNK ZnF1-3 (human, UniProt Q9C0B0 31-174) (assay: nsRBNS (natural sequence RNA bind-n-seq); RBNS binding buffer (assumed for nsRBNS): 25 mM Tris pH 7.5, 150 mM KCl, 3 mM MgCl2, 0.01% Triton X-100, 500 ug/ml BSA, 20 U/ml SUPERase-In, 4 C; UNK is unkempt and MSI1 is Musashi-1; names of the RNAs are library labels; protein concentration not given here; high values mean tight binding).
T1 sequence: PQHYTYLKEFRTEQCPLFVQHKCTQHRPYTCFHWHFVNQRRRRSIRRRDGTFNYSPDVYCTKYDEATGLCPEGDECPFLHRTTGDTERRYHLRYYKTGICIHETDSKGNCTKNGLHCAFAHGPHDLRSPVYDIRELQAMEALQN

Question: B1 was tested. Which binding signal did it give?
Answer: 1.65 enrichment R

Question: With B2 as the binder, how does the binding signal read?
Answer: 0.56 enrichment R

Question: With B3 as the binder, how does the binding signal read?
Answer: 1.75 enrichment R

Question: With B4 as the binder, how does the binding signal read?
Answer: 0.639 enrichment R

Question: How did the binding signal turn out when B5 was run?
Answer: 0.931 enrichment R

Question: B6 was tested. Which binding signal did it give?
Answer: 1.44 enrichment R

Question: With B7 as the binder, how does the binding signal read?
Answer: 14.2 enrichment R

Question: For B8, which binding signal is on record?
Answer: 0.789 enrichment R

Question: B9 was tested. Which binding signal did it give?
Answer: 6.8 enrichment R

Question: B10 was tested. Which binding signal did it give?
Answer: 3.86 enrichment R

Question: How did the binding signal turn out when B11 was run?
Answer: 0.675 enrichment R

Question: How did the binding signal turn out when B12 was run?
Answer: 1.35 enrichment R

Question: B13 was tested. Which binding signal did it give?
Answer: 3.38 enrichment R

Question: For B14, which binding signal is on record?
Answer: 0.925 enrichment R

Question: B15 was tested. Which binding signal did it give?
Answer: 0.785 enrichment R

Question: Which binding signal does the source give for B16 here?
Answer: 0.484 enrichment R

Question: How did the binding signal turn out when B17 was run?
Answer: 0.392 enrichment R

Question: B18 was tested. Which binding signal did it give?
Answer: 0.344 enrichment R

Question: Which binding signal does the source give for B19 here?
Answer: 4.57 enrichment R

Question: With B20 as the binder, how does the binding signal read?
Answer: 7.03 enrichment R

Question: How did the binding signal turn out when B21 was run?
Answer: 0.785 enrichment R

Question: How did the binding signal turn out when B22 was run?
Answer: 1.06 enrichment R
